Measurements published in PubChem BioAssay AID1159580 (chemical genetic matrix, 2015).
Where “and” joins values, the source holds several entries; their conditions need not be identical. Equal entries are not always repeated. Out of some 5,500 compounds screened, about 2,000 (36%) were called active. Inconclusive results (about 18%) are left out. Cut-off read from the data, not from the text of the source: active = normalized growth mostly below about 0.91 (no sharp cut-off); inconclusive = no clear call, values can overlap the other calls; inactive = mostly above about 0.92. This is one part of the list.

Experiment: chemical genetic growth profiling, strain panel (AID 1159580);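 note: tested at 20 µM; growth read once vehicle control cultures reached saturation at 30 °C; 1 = growth at the plate median or of vehicle wells; lower values mean less growth of the strain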
Settings: S. cerevisiae deletion strains, growth OD

Measured: normalized growth

CC(C)(Oc1ccc(CCNC(=O)c2ccc(Cl)cc2)cc1)C(=O)O
inactive: locus YAL013W, strain DEP1, stronger effect = lower value 1.02 | locus YAL021C, strain ccr4, stronger effect = lower value 0.982 | locus YAL026C, strain drs2, stronger effect = lower value 0.985 | locus YAL030W, strain snc1, stronger effect = lower value 0.996 | locus YBL061C, strain skt5, stronger effect = lower value 0.999 | locus YBR009C, strain hhf1, stronger effect = lower value 0.975 | locus YBR021W, strain FUR4, stronger effect = lower value 1.02 | locus YBR023C, strain chs3, stronger effect = lower value 0.986 | locus YBR171W, strain sec66, stronger effect = lower value 0.978 | locus YBR229C, strain ROT2, stronger effect = lower value 1.01 | locus YBR231C, strain swc5, stronger effect = lower value 1.01 | locus YBR279W, strain paf1, stronger effect = lower value 0.972 | locus YCL011C, strain gbp2, stronger effect = lower value 0.982 | locus YCL016C, strain dcc1, stronger effect = lower value 0.971 | locus YCL029C, strain bik1, stronger effect = lower value 1.02 | locus YCL069W, strain vba3, stronger effect = lower value 0.988 | locus YCR088W, strain abp1, stronger effect = lower value 0.985 | locus YDL005C, strain med2, stronger effect = lower value 0.984 | locus YDL035C, strain GPR1, stronger effect = lower value 1.04 | locus YDL040C, strain nat1, stronger effect = lower value 0.995 | locus YDL074C, strain BRE1, stronger effect = lower value 1.01 | locus YDL101C, strain DUN1, stronger effect = lower value 1.01 | locus YDL134C, strain PPH21, stronger effect = lower value 1.05 | locus YDL185W, strain tfp1, stronger effect = lower value 1.02 | locus YDL192W, strain arf1, stronger effect = lower value 1.01 | locus YDR001C, strain nth1, stronger effect = lower value 0.987 | locus YDR069C, strain doa4, stronger effect = lower value 0.968 | locus YDR101C, strain arx1, stronger effect = lower value 0.995 | locus YDR137W, strain rgp1, stronger effect = lower value 0.988 | locus YDR150W, strain NUM1, stronger effect = lower value 1.01 | locus YDR159W, strain sac3, stronger effect = lower value 0.939 | locus YDR162C, strain NBP2, stronger effect = lower value 1.03 | locus YDR195W, strain ref2 0.993 | locus YDR297W, strain sur2, stronger effect = lower value 0.998 | locus YDR318W, strain mcm21, stronger effect = lower value 1.02 | locus YDR334W, strain swr1, stronger effect = lower value 0.995 | locus YDR335W, strain msn5, stronger effect = lower value 0.977 | locus YDR388W, stronger effect = lower value 1.01 | locus YDR392W, strain spt3, stronger effect = lower value 0.882 | locus YDR502C, strain sam2, stronger effect = lower value 1.02 | locus YEL003W, strain gim4, stronger effect = lower value 1.01 | locus YEL037C, strain rad23, stronger effect = lower value 0.99 | locus YEL061C, strain CIN8 (second series), stronger effect = lower value 0.997 | locus YEL061C, strain CIN8, stronger effect = lower value 1.01 | locus YER015W, strain faa2, stronger effect = lower value 0.995 | locus YER016W, strain bim1, stronger effect = lower value 0.971 | locus YER110C, stronger effect = lower value 1 | locus YER111C, strain swi4, stronger effect = lower value 0.984 | locus YER155C, strain BEM2 (second series), stronger effect = lower value 0.975 | locus YER155C, strain BEM2, stronger effect = lower value 1.01 | locus YER167W, strain BCK2, stronger effect = lower value 1.01 | locus YFR010W, strain ubp6, stronger effect = lower value 1.01 | locus YGL078C, strain dbp3, stronger effect = lower value 1.02 | locus YGL086W, strain mad1, stronger effect = lower value 1.01 | locus YGL167C, strain pmr1, stronger effect = lower value 1 | locus YGL173C, strain kem1, stronger effect = lower value 1 | locus YGL227W, strain vid30, stronger effect = lower value 0.977 | locus YGL240W, strain doc1, stronger effect = lower value 0.984 | locus YGL248W, strain PDE1, stronger effect = lower value 1.01 | locus YGL253W, strain hxk2, stronger effect = lower value 0.994 | locus YGR078C, strain PAC10, stronger effect = lower value 1 | locus YGR135W, strain pre9, stronger effect = lower value 1.02 | locus YGR252W, strain gcn5, stronger effect = lower value 1.02 | locus YHR013C, strain ard1, stronger effect = lower value 0.963 | locus YHR027C, strain rpn1, stronger effect = lower value 0.986 | locus YHR030C, strain SLT2, stronger effect = lower value 1.02 and 0.997 | locus YHR079C, strain IRE1 (second series), stronger effect = lower value 1.02 | locus YHR079C, strain IRE1, stronger effect = lower value 0.995 | locus YHR094C, strain hxt1, stronger effect = lower value 1.01 | locus YHR129C, strain ARP1, stronger effect = lower value 1.01 | locus YHR142W, strain chs7, stronger effect = lower value 0.999 | locus YHR200W, strain rpn10, stronger effect = lower value 1.03 | locus YIL066C, strain RNR3, stronger effect = lower value 1.02 | locus YIL073C, strain SPO22, stronger effect = lower value 1.15 | locus YIL125W, strain kgd1, stronger effect = lower value 1.01 | locus YIR030C, strain dcg1, stronger effect = lower value 1.02 | locus YJL092W, strain hpr5, stronger effect = lower value 0.996 | locus YJL095W, strain BCK1 (second series), stronger effect = lower value 0.983 | locus YJL095W, strain BCK1, stronger effect = lower value 1 and 0.972 | locus YJL115W, strain asf1, stronger effect = lower value 0.978 | locus YJL129C, strain trk1, stronger effect = lower value 0.955 | locus YJL134W, strain LCB3, stronger effect = lower value 1.01 | locus YJL154C, strain vps35, stronger effect = lower value 0.98 | locus YJL164C, strain tpk1, stronger effect = lower value 0.986 | locus YJL166W, strain qcr8, stronger effect = lower value 0.992 | locus YJL168C, strain set2, stronger effect = lower value 1.01 | locus YJL187C, strain SWE1 (second series), stronger effect = lower value 1.01 | locus YJL187C, strain SWE1, stronger effect = lower value 0.996 | locus YJR043C, strain POL32, stronger effect = lower value 1.02 | locus YJR066W, strain TOR1, stronger effect = lower value 0.967
